The results in this text go back to PubChem BioAssay (EPA / NIEHS).

By AC50 is commonly meant the midpoint of the concentration-response curve, whichever way the signal moves.

Records with an inconclusive call do not appear. The source made the active and inactive calls. The calls were made as follows: active = hit-call score of the fitted dose curve at least 0.9, where 1 is the maximum; inconclusive = response in the unintended direction; inactive = score below 0.9.

Read-out in this test: xenobiotic metabolism (CYP1A2), CYP1A2 (gene 1544)
Nature of the test: CLD_CYP1A2_24hr: CellzDirect (CLD) Gene Expression Assay for xenobiotic metabolism (CYP1A2) at 24 hours (AID 2283683). As for the experimental part: CLD_24hr is a cell-based, multiplexed-readout assay that uses hepatocyte, a human liver primary cell, with measurements taken at 24 hours after chemical dosing in a 96-well plate.CLD_CYP1A2_24hr is one of 16 assay component(s) measured or calculated from the CLD_24hr assay. It is designed to make measurements of mRNA induction, a form of inducible reporter, as detected with chemiluminescence signals by Quantitative Nuclease Protection Assay (qNPA) technology.Data from the assay component CLD_CYP1A2_24hr was analyzed at the endpoint, CLD_CYP1A2_24hr, in the positive analysis fitting direction relative to DMSO as the negative control and baseline of activity. Using a type of inducible reporter, gain-of-signal activity can be used to understand changes in the reporter gene as they relate to the gene CYP1A2. Furthermore, this assay endpoint can be referred to as a primary readout. To generalize the intended target to other relatable targets, this assay endpoint is annotated to the cyp intended target family, where subfamily is xenobiotic metabolism.
Human hepatocyte cultures were treated daily for two consecutive days with fresh dosing solutions containing appropriate concentrations of the 320 ToxCast chemicals (chemical identities were blinded to CellzDirect and other ToxCast collaborators), vehicle control (0.2% DMSO), and positive control inducers as summarized in Table 1. Due to the large number of treatment groups and chemicals examined, the ToxCast chemicals were divided into two groups (spanning two independent cultures of hepatocytes from separate donor preparations (Hu778: ToxCast plates 1 and 2; Hu776: ToxCast plates 3 and 4). Each preparation of human hepatocyte cultures was treated with respective vehicle control, medium only control, set of six positive controls/reference chemicals for the five hepatic receptor pathways, and a subset of eight of the ToxCast chemicals (indoxacarb, pyrithiobac-sodium, norflurazon, cyhalofop-butyl, methomyl, thiram, acetochlor, and propiconazole). These replicate data, coupled with internal replicates designed within the blinded ToxCast chemical library, provided additional data to evaluate interindividual differences between hepatocyte preparations and their potential impact on chemical profiles.Cell morphology and integrity were evaluated using phase-contrast microscopy as an indicator of hepatocyte cell health (Tyson & Green, 1987). Cultures for each treatment group (i.e., media, vehicle [0.2% DMSO], positive control inducers [multiple concentrations], and the ToxCast chemicals [multiple concentrations]) were observed and cell morphology was assessed relative to vehicle control cultures at each harvest time point (0, 6, 24, or 48 h). […] Images were evaluated at the conclusion of the study to assess changes in cell integrity and account for the effects of chemical exposure on uncharacteristic changes in concentration-dependent gene expression profiles. The results from these determinations of apparent cytotoxicity were annotated (yes/no) alongside the corresponding qNPA data for reference.At the conclusion of each treatment period, hepatocyte cultures (96-well) were washed with 1 volume of HBSS, lysed by addition of 25 ul ArrayPlate lysis buffer (HTG, Tucson, AZ), and 70 ul/well of Denaturation Oil, denatured by incubation at 95C for 10 min, and frozen at approximately -70C until analysis by nuclease protection assay (qNPA) (Roberts et al., 2007). For qNPA analysis, cell lysates were thawed at 50C for approximately 30 min, qNPA probes were added, and samples were incubated at 95C for 10 min to begin the detection process by denaturing the target RNA, dissociating the duplexes and secondary structure hybridization. At the conclusion of the hybridization period, S1 nuclease reagent was added to each sample to digest all nonprotected nucleotides at 50C for 60-90 min. […]
On to `O=C(O)C(F)(F)C(F)(F)C(F)(F)C(F)(F)C(F)(F)C(F)(F)C(F)(F)F`, for which the result was inactive.
For the compound `CC(C)(C)C(O)/C(=C\c1ccc(Cl)cc1Cl)n1cncn1` (stereo not given), the AC50 is 0.825 µM (active).
Consider `CC1(c2ccc(Oc3ccccc3)cc2)OC(=O)N(Nc2ccccc2)C1=O` (stereo not given), for which the compound was called inactive.
On the same count and under the same terms, in the case of `CNC(=O)Oc1ccccc1OC(C)C` it was “inactive”.
On to `COC(=O)c1ccccc1CS(=O)(=O)NC(=O)Nc1nc(OC)cc(OC)n1`, for which the AC50 was 20 µM (active).
As to `CCC(C)(NC(=O)c1cc(Cl)c(C)c(Cl)c1)C(=O)CCl` (stereo not given), the compound was called inactive.
On to `Cc1[nH]c(=O)n(C(C)(C)C)c(=O)c1Cl`, for which the concentration at half-maximal activity (AC50) is 20 µM (active).
With `CCOC1Oc2ccc(OS(C)(=O)=O)cc2C1(C)C` (stereo not given), the compound was called inactive.
With `N#CN`, the compound was called inactive.
Consider `CCCN(CCC)c1c([N+](=O)[O-])cc(C(F)(F)F)cc1[N+](=O)[O-]`, for which the AC50 is 5.03 µM (active).
As for `CNC(=O)/C=C(\C)OP(=O)(OC)OC`, the result was inactive.
As to `O=[N+]([O-])c1c(Cl)c(Cl)c(Cl)c(Cl)c1Cl`, the compound was classed as inactive.
For `CC[C@H](C)[C@H]1O[C@]2(C=C[C@@H]1C)C[C@@H]1C[C@@H](C/C=C(\C)[C@@H](O[C@H]3C[C@H](OC)[C@@H](O[C@H]4C[C@H](OC)[C@@H](O)[C@H](C)O4)[C@H](C)O3)[C@@H](C)/C=C/C=C3\CO[C@@H]4[C@H](O)C(C)=C[C@@H](C(=O)O1)[C@]34O)O2` (tested in a mixture with another compound), the compound was classed as inactive.
Consider `COP(=S)(OC)Oc1ccc(SC)c(C)c1`, for which the AC50 was 9.72 µM (active).
With `CN1CSC(=S)N(C)C1`, the outcome was inactive.
The same measure, in the same setting: next, `[2H]C1([2H])[n+]2ccccc2-c2cccc[n+]2C1([2H])[2H]`: “inactive”.
Take `COP(=S)(OC)Oc1ccc([N+](=O)[O-])cc1`: the AC50 was 2.07 µM (active).
With `CC(C)OC(=O)Nc1cccc(Cl)c1`, the AC50 was 2.34 µM (active).
On to `CCS(=O)(=O)c1cccnc1S(=O)(=O)NC(=O)Nc1nc(OC)cc(OC)n1`, for which the call was inactive.
On the same count and under the same terms, in the case of `OCCOc1ccccc1` it was “inactive”.
`COC(=O)c1ccccc1S(=O)(=O)NC(=O)Nc1nc(C)nc(OC)n1`: the AC50 is 3.08 µM (active).
Take `CC(C)N(C(=O)COc1nnc(C(F)(F)F)s1)c1ccc(F)cc1`: the compound was classed as inactive.
For `COC(=O)c1ccccc1S(=O)(=O)NC(=O)N(C)c1nc(C)nc(OC)n1`, the compound was called inactive.
With `O=S(=O)(O)C(F)(F)C(F)(F)C(F)(F)C(F)(F)C(F)(F)C(F)(F)C(F)(F)C(F)(F)F`, the compound was called inactive.
As to `CNC(=O)CSP(=S)(OC)OC`, the result was inactive.
On to `CNC(=O)Oc1cccc(N=CN(C)C)c1`, for which the outcome was inactive.
Still for that read-out and setting: in the case of `Oc1cc(Cl)ccc1Oc1ccc(Cl)cc1Cl` it was “inactive”.
With `CCC(C)Nc1c([N+](=O)[O-])cc(C(C)(C)C)cc1[N+](=O)[O-]` (stereo not given), the AC50 is 3.05 µM (active).
The same measure, in the same setting: next, `CC(C)(C)C(O)C(Oc1ccc(Cl)cc1)n1cncn1` (stereo not given): 2.95 µM (active).
For `CCN(CC)C(=O)SCc1ccc(Cl)cc1`, the outcome was inactive.
Take `O=C(O)CCCOc1ccc(Cl)cc1Cl`: the result was inactive.
`O=C(O)COc1ccc(Cl)cc1Cl`: the outcome was inactive.
On to `CCCN(CCOc1c(Cl)cc(Cl)cc1Cl)C(=O)n1ccnc1`, for which the AC50 is 0.378 µM (active).
With `CCC(C)(C)C(=O)OC1=C(c2ccc(Cl)cc2Cl)C(=O)OC12CCCCC2`, the compound was called inactive.
On the same count and under the same terms, next, `CC1(C)C(C=C(Cl)Cl)C1C(=O)OC(C#N)c1ccc(F)c(Oc2ccccc2)c1` (stereo not given): “inactive”; `COP(=O)(OC)OC=C(Cl)Cl`: “inactive”.
For the compound `CCOCN(C(=O)CCl)c1c(C)cccc1CC`, the AC50 was 0.333 µM (active).
In the case of `C#CCN1C(=O)COc2cc(F)c(N3C(=O)C4=C(CCCC4)C3=O)cc21`, the call was inactive.
Consider `COc1cc(OC)nc(NC(=O)NS(=O)(=O)c2cc(NC=O)ccc2C(=O)N(C)C)n1`, for which the compound was called inactive.
As for `O=C(Nc1ccccc1)Nc1cnns1`, the AC50 is 6.13 µM (active).
